Bioassay records (PubChem BioAssay)
Sampled rows, rich in hits. Any-hit rate of the full collection: about 3.9%.
CCHF vOTU inh: CCHFV vOTU protease inhibition; Pep-AMC fluorescence; inhibition, % at 11.5 µM; actives 0.55% (n = 370,000); AID 651958; in the data active = inhibition above about 30%
Anthrax LF inh2: anthrax lethal factor protease inhibition; P15917; multiplex microsphere protease cleavage assay, LF; inhibition, % at 10 µM; actives 0.12% (n = 360,000); AID 588501
BoNT F protease: blocks Botulinum neurotoxin F light chain protease; actives 0.22% (n = 360,000); Multiplex microsphere protease cleavage assay, flow cytometry; AID 588497; inhibition, % at 10 µM; in the data active = inhibition above about 35%, passing the limit was not always enough; inconclusive = no clear call, values can overlap the other calls
Autofluor counter: compound fluorescence in toxin protease inhibitor counterscreen. fluorescence intensity (concentration not given with the values). actives 3.1% (n = 360,000). AID 624483. compound autofluorescence counterscreen, microsphere flow cytometry; active compounds read high; in the data active = fluorescence intensity above about 16000; inconclusive = no clear call, values can overlap the other calls
3CLpro inhibitor: SARS-CoV 3CLpro protease inhibition | P0C6X7 | AID 1706 | inhibition, % at 6 µM | actives 0.14% (n = 290,000) | recombinant SARS-CoV 3CLpro, quenched FRET peptide cleavage; in the data active = inhibition above about 12%
BoNT-A LC inh2: inhibitors of Botulinum neurotoxin A light chain protease; multiplex microsphere protease substrate cleavage, flow cytometry; inhibition, % at 10 µM; actives 0.17% (n = 360,000)
Large screens that a line does not name were inactive. Cut-off read from the data, not from the text of the source, unless noted: active = inhibition above about 30%; inconclusive = no clear call, values can overlap the other calls; inactive = below that.

CC(=O)Nc1ccc(NC2=Nc3ccccc3N3C2=Nc2c(c(C)nn2-c2ccccc2)C3c2ccccc2)cc1 (centres undefined)	Anthrax LF inh2 68, BoNT-A LC inh2 147
O=C(c1ccco1)c1cn(Cc2ccccc2Cl)c2ccccc12	Autofluor counter 24624, BoNT-A LC inh2 inconclusive
O=C1C(=O)N(c2ccccc2)C(c2ccccc2[N+](=O)[O-])/C1=C(\O)c1ccccc1 (centres undefined)	none
c1ccc(-c2nnc3n2N=C(c2ccc4ccccc4c2)CS3)nc1	none (no result: Anthrax LF inh2, BoNT F protease, Autofluor counter, 3CLpro inhibitor, BoNT-A LC inh2)
Cc1ccnc(Sc2ccc([N+](=O)[O-])cc2[N+](=O)[O-])n1	Autofluor counter 21298
COC(=O)c1sc(N)c(C(=O)OC)c1COC(=O)c1c(C)noc1C	Autofluor counter 20148
N#Cc1c2c(nc(N)c1-c1ccccc1)CCCCC2	none
O=C(Nc1ccc(S(=O)(=O)Nc2ncccn2)cc1)c1ccccc1	none
Cc1cc(C)n(CC(=O)NN)n1	none
O=C(Nc1cc(C(=O)N2CCCC2)ccc1N1CCCC1)c1ccccc1F	none
COc1ccccc1-n1cnc2cc(C(=O)N3CCOCC3)ccc21	none
CCCC(=O)Nc1nc2n(n1)C(c1ccccc1)CC(=O)N2 (centres undefined)	Autofluor counter 17011
O=C(Nc1cccc(C(=O)O)c1)/C(=C\c1ccccc1)NC(=O)c1ccccc1Cl	BoNT F protease 41.1
CC(C)(C)c1csc(NC(=O)CSc2nc3ccccc3c(=O)[nH]2)n1	Autofluor counter 19081, BoNT-A LC inh2 inconclusive
O=C(Nc1ccc(C(=O)N2CCCC2)cc1)c1ccccc1F	Autofluor counter 16849 (no result: CCHF vOTU inh)
COc1ccc(N2CCN(C(=O)CCCOc3cc(=O)n(C)c4ccccc34)CC2)cc1	Autofluor counter 23028
CCCOc1ccc(C2C(=O)N(C3CCCCC3)CC(=O)N2C2CC2)cc1OC (centres undefined)	Autofluor counter 20615
Nc1ccc(S(=O)(=O)c2cc(O)c3ccccc3c2O)cc1	CCHF vOTU inh 71 (no result: 3CLpro inhibitor)
CCCCC(=O)c1c(C)cc(C)[nH]c1=O	none
Cc1cn(-c2cccnc2)c(C)c1CNC[C@H]1O[C@@H](n2cnc3c(N)ncnc32)[C@H](O)[C@@H]1O	none (no result: 3CLpro inhibitor)
COC(=O)c1cn[nH]c1NC(=S)Nc1ccc(Cl)c(Cl)c1	none
CCOC(=O)c1cc(OC(=O)c2ccccc2OC)n(-c2ccccc2)n1	Autofluor counter 20755, BoNT-A LC inh2 inconclusive
CC1(C)NC(=O)N(CCCOc2ccc(Br)cc2Cl)C1=O	Autofluor counter 23298
Cc1nnc(-c2cnn(-c3ccccc3)c2N)n1Cc1ccccc1	Autofluor counter 20987
Nc1nnc(SCC(=O)Nc2ccc3c(c2)OCCO3)s1	Autofluor counter 17217
CCn1c(=O)c(C(=O)NCc2cccnc2)c(O)c2ccccc21	none
COc1ccc(C(=O)NCCc2ccc(C)cc2)cc1OC1CCN(C(C)=O)CC1	none
O=S(=O)(c1ccc(Cl)s1)N1CCC(Cc2ccccc2)CC1	Autofluor counter 23306
CCOP(=O)(OCC)c1nc(-c2cccc3ccccc23)oc1NCc1ccc(OC)cc1	none
CCOC(=O)N1CCN(C(=O)CN(c2ccc(OCC)cc2)S(C)(=O)=O)CC1	Autofluor counter 22023
C=CCn1nnnc1-c1cc(Cl)cc(Cl)c1	none
CN(c1ccccc1)S(=O)(=O)c1ccc(C(=O)NNC(=O)c2ccccc2F)cc1	none (no result: 3CLpro inhibitor)
C=CCn1c(SCC(=O)Nc2cccc3ccccc23)nnc1-c1cnccn1	Autofluor counter 16132
O=C(CCc1ccccc1)N[C@H]1[C@H](OC(=O)c2cnccn2)CCC[C@@]12C(=O)N(Cc1ccccc1)c1ccccc12	none (no result: Anthrax LF inh2, BoNT F protease, Autofluor counter, 3CLpro inhibitor, BoNT-A LC inh2)
CC(=O)Nc1ccc(-c2ccnc3c2CC(C)(C(=O)Nc2cccc(C(C)=O)c2)O3)cc1 (centres undefined)	none (no result: 3CLpro inhibitor)
CCN1/C(=C/c2ccc3cc(C)ccc3[n+]2CC)Sc2ccc3sccc3c21	BoNT-A LC inh2 49 (no result: CCHF vOTU inh, 3CLpro inhibitor)
CC(NC(=O)CCC(=O)N1CCCCCC1)c1ccccc1 (centres undefined)	BoNT F protease 36
COc1cc(CNc2ncnc3c2ncn3[C@H]2CN(Cc3ccc(F)cc3)C[C@@H](CO)O2)cc(OC)c1OC	none (no result: 3CLpro inhibitor)
CCCn1nc2ccccc2c1P(=N)(N1CCOCC1)N1CCOCC1	Autofluor counter 20501, BoNT-A LC inh2 inconclusive
CCOC(=O)c1cn(CC)c2ccc(S(=O)(=O)N3CCC(C)CC3)cc2c1=O	none
Cc1cc(C)cc(CC2CC(=O)N(c3ccc(Cl)cn3)C2=O)c1 (centres undefined)	Autofluor counter 22513
Cc1ccc(NC(=O)CNc2ccc(OC(C)C)cc2)c(C)c1	Autofluor counter 19175
CCN(CC)CCCNC(=O)Cn1nc(-c2ccccc2)ccc1=O	Autofluor counter 20162
COc1ccc(C(C(=O)NC2CCCC2)N(C(=O)c2snc(-c3ccc(F)cc3)c2N)c2ccccc2)cc1 (centres undefined)	Autofluor counter 20660
O=C(NCc1ccc(F)cc1)C(c1cccs1)N(C(=O)c1csnn1)C1CC1 (centres undefined)	Autofluor counter 16343, BoNT-A LC inh2 inconclusive
Cc1nnsc1C(=O)Nc1ccccc1Cl	Autofluor counter 21871
CCC(CC)C(=O)c1c[nH]c(C(=O)NCCCN2CCOCC2)c1	Autofluor counter 23037, BoNT-A LC inh2 inconclusive
O=C(Nc1nnc(-c2ccccc2Cl)s1)C1CCN(S(=O)(=O)c2ccc(Cl)cc2)CC1	none
COc1ccc(/C=C/C(=O)OC(C)CN2CCOCC2)cc1 (centres undefined)	Autofluor counter 17262
COc1ccc(NC(=O)c2noc3c2CCC3)cc1	none
CCN1C(=O)/C(=C/N(C)C)c2ccccc21	Autofluor counter 16312
O=[N+]([O-])c1ccc(/C=N/n2cnc3ccccc32)s1	none
Cc1c(NS(=O)(=O)c2cc(C(=O)OCC(=O)N3CCC(C)CC3)ccc2Cl)c(=O)n(-c2ccccc2)n1C	none
CCOC(=O)CSc1nc2c(c(=O)[nH]c(=O)n2C)n1CCCc1ccccc1	Autofluor counter 22767
O=C(c1cc2c(=O)n3ccccc3nc2s1)N1CCOCC1	Autofluor counter 21556
CCSc1nc2ccccc2n1C(=O)c1ccc(S(=O)(=O)N2CCCCC2)cc1	Autofluor counter 20953
COCC(=O)Nc1nc2n(n1)C(c1ccc(OC)cc1)CC(c1ccc(OC)cc1)N2 (centres undefined)	Autofluor counter 21259, BoNT-A LC inh2 inconclusive
O=C1CCC(C(=O)OCC(=O)N2N=C3/C(=C\c4ccccc4)CCCC3C2c2ccccc2)N1 (centres undefined)	none (no result: 3CLpro inhibitor)
CCOc1ccc(NC(=O)CN(C)C(=O)CCCOc2ccc(Br)cc2)cc1OCC	none (no result: 3CLpro inhibitor)
CCCCN1C(=O)c2ccccc2C1C(=O)NC1CCCC1 (centres undefined)	Autofluor counter 22700
Cc1ccccc1N(CC(=O)NC1CCCC1)C(=O)C1(C)CC(=O)N=C2C=CC=CN21 (centres undefined)	none
O=C1c2cccc3c([N+](=O)[O-])ccc(c23)C(=O)N1c1ccc(Cl)cn1	Autofluor counter 20167
COc1cc(C(=O)NC(C)C2CC3CCC2C3)ccc1OC(F)F (centres undefined)	none (no result: 3CLpro inhibitor)
COc1ccc(-c2nc(CSCC(=O)NC3CC3)c(C)o2)cc1OC	none
